Source: PubChem BioAssay AID2685 (National Center for Advancing Translational Sciences (NCATS), 2010)
Hit rate of the full screen: of about 320,000 compounds, about 2,100 (0.66%) were called active. Another 53% or so got no clear call; they are omitted. Calls follow the shape of the dose curve; as a rule, active = well fitted inhibition curve with a large enough effect in the signal ratio, with a control signal flat (not every such curve was filed as active); inconclusive = small, poorly fitted or top-dose-only effect, or effect the other way, or a change in a side signal; inactive = flat fitted curve, though single readings scatter; the % refers to the signal ratio. What follows is part of a selection rich in actives, with near analogues and random picks from the rest.

Assay: qHTS Assay for Lipid Storage Modulators in Drosophila S3 Cells;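 as to cell number change: cells counted by Cell Tracker Red CMTPX staining in the red channel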; as to lipid storage change, negative = inhibition: % is scaled to controls: 0 for no effect and ±100 for the full control effect
Conditions: BODIPY lipid droplet fluorescence, 18-24 h, cells fed with added oleic acid; cell number change: measured here: cell count max response; series mostly up to 46.1 µM; lipid storage change, negative = inhibition: at the top concentration
Description: NIH Molecular Libraries Probe Production Centers Network [MLPCN] NIH Chemical Genomics Center [NCGC] MLPCN Grant: 1 R03 MH085686-01 Assay Submitter (PI): Beller, Mathias; Max-Planck-Institut fur Biophysikalische Chemie NCGC Assay Overview: Storing lipids as a reservoir for energy or the anabolism of elementary metabolites is a common feature of probably all cells and is conserved from bacteria to humans. The universal cellular lipid storage organelle is the so-called lipid storage droplet (LD). Although ubiquitous, LDs share a simple structure composed of a hydrophobic core that harbors the storage lipids, which is shielded by a droplet-specific phospholipid monolayer to which proteins are attached. The current model of LD biogenesis involves an incorporation of the lipid core into the membrane leaflets of the endoplasmic reticulum (ER) followed by a subsequent budding-like maturation of a LD, which ultimately pinches off. Once released, LD volume can increase by localized lipogenesis or fusion of existing droplet. Storage lipids are re-mobilized enzymatically by lipase activity. Lipase regulation in the adipocyte is heavily studied and involves multiple components including catecholamine signaling, the LD-associated proteins Perilipin and comparative gene identification (CGI-58) and at least two lipases named hormone sensitive lipase (HSL) and adipocyte triglyceride lipase (ATGL). LD regulation outside of the adipocyte is poorly understood and only few components are known. However, there is an urgent need to learn more about ectopic fat depots as mislocalized storage of lipids, for example in the liver or muscle, is an eminent health problem associated with insulin resistance or the metabolic syndrome. We developed a laser-scanning cytometer assay to enable 1,536-well screening and combined the results of the small molecules screen with an RNAi database based on lipid storage.
Triacsin C (Sigma-Aldrich T-4540), an inhibitor of long-chain fatty acyl CoA synthetase that blocks synthesis of triglycerides, was used as a positive control for lipid under-storage. A total of 23 nL of compound solution of different concentrations were transferred to the assay plates using a Kalypsys pin tool equipped with a 1,536-pin array containing 10-nL slotted pins (FP1S10, 0.457-mm diameter, 50.8 mm long; V&P Scientific). One microliter of oleic acid (400 uM) was added, and the plate was lidded with stainless steel rubber gasket lined lids containing pinholes. […] Fluorescence was detected by excitation of the fluorophores with a 488-nm laser on an Acumen Explorer (TTP Lab Tech). The total intensity in channel 2 (500-530 nm) reflected lipid droplet accumulation. Cells were detected using channel 3 (575-640 nm) with 5-um width and 100-um depth filters. The ratio of the number of objects in PMT channel 2 over the number of objects in PMT channel 3 was also calculated. Percent activity was computed relative to an internal control (100% inhibited lipid droplet deposition due to the presence of 20 uM Triacsin C), which was added to 32 wells/plate.
Potency is read from the fitted curve at half-maximal effect.

Structure (SMILES)	lipid storage change, negative = inhibition	cell number change [%]	Potency	outcome
CCn1c(CCNC(=O)c2ccc(Cl)cc2)n[nH]c1=S		24.6	1.84 µM (active)	
CCc1cc(=O)oc2cc(C)cc(OCC(=O)NCCCn3ccnc3)c12	10.1% (inactive)	8.87		
COc1ccc(OC)c2[nH]c(=O)c(CCNC(=O)c3ccc(S(=O)(=O)N4CCCC4)cc3)cc12	-1.53% (inactive)	1.32		
N#C/C(=C\c1c(N2CCC(C(N)=O)CC2)nc2ccccn2c1=O)C(=O)NC1CCCCC1		-18.3	0.164 µM (active)	
O=C(Nc1nc(SCc2ccc(F)cc2)ns1)c1ccco1	4.24% (inactive)	-12.1		
O=C(COC(=O)/C=C/c1cccs1)Nc1ccccc1Cl	-2.77% (inactive)	11.7		
COCCNC(=O)CN1C(=O)NC2(CCCc3cc(OC)ccc32)C1=O (centres undefined)	5.71% (inactive)			
CCOc1ccccc1C(=O)Nc1ccc2nc3n(c(=O)c2c1)CCCCC3		-27.2	1.64 µM (active)	
Cc1cc2nc(SCC(=O)N(C)C)c3c(c2cc1C)CCCC3	-6.18% (inactive)	-15.1		
CC(=O)N1CCN(c2ccccc2NC(=O)COc2cc(C)cc(C)c2)CC1	-100% (inactive)	13.5		
Cn1c(N)c(C(=O)COC(=O)c2ccc(Cl)c(S(=O)(=O)N3CCCC3)c2)c(=O)n(C)c1=O	-8.77% (inactive)	1.25		
Cc1ccc(S(=O)(=O)N2CC(=O)Nc3ccccc32)c(C)c1NS(C)(=O)=O	-1.89% (inactive)	-8.89		
CC(=O)Nc1ccc(S(=O)(=O)N2CCCN(S(=O)(=O)c3ccc(NC(C)=O)cc3)CC2)cc1		-11.8		inactive
Cc1ccc(C(=O)NC(C(=O)OCc2cn3cc(Cl)ccc3n2)C(C)C)cc1 (centres undefined)		6.32	5.17 µM (active)	
COc1ccc(CN(CC(=O)NCc2ccc(F)cc2)C(=O)CCC(=O)Nc2cc(C)ccn2)cc1		6.52	23.1 µM (active)	
COc1ccc(S(=O)(=O)N2CCOCC2)cc1NC(=O)CSc1nnc2c(n1)[nH]c1ccccc12	-9.37% (inactive)	-0.0197		
O=C(COC(=O)CNS(=O)(=O)c1cccc(Br)c1)NC(=O)Nc1ccc2c(c1)OCCO2	8.82% (inactive)			
CCOC(=O)N1CCN(C(=O)CSc2ccccc2)CC1				inactive
O=C(Nc1ccc(NC(=O)c2ccc(Cl)c(S(=O)(=O)N3CCOCC3)c2)cc1)c1ccccc1	13.6% (inactive)			
CCOC(=O)c1c(NC(=S)N2CCOCC2)sc2c1CCN(C(=O)OCC)C2	-15.8% (inactive)	-10.4		
O=C1CCCN1CCC12CC3CC(CC(C3)C1)C2		-8.85		inactive
CC1CN(c2ccc([N+](=O)[O-])cc2F)CCN1C(=O)c1ccco1 (centres undefined)	15.3% (inactive)	-3.23		
O=C(c1cccc(Cl)c1)N1CCC(N2CCC(C(=O)N3CCOCC3)CC2)CC1	-10.6% (inactive)	-7.23		
CCC(CC)C(=O)NCCc1ccc(S(N)(=O)=O)cc1	0.195% (inactive)	-8.96		

Structure (SMILES)	lipid storage change, negative = inhibition	cell number change [%]	Potency	outcome
CN(C)c1ccc(C=NCCC2(O)CCOC(C)(C)C2)cc1 (centres undefined)	6.27% (inactive)	2.42		
CCCCCCCc1c(O)nc(SCCN2CCOCC2)[nH]c1=O	15% (inactive)	2		
CCCCN(C(=O)c1cccc(S(=O)(=O)N2CC(C)OC(C)C2)c1)c1c(N)n(CCCC)c(=O)[nH]c1=O (centres undefined)	7.24% (inactive)	6.37		
CCOC(=O)c1cc(C)n(-c2ccccc2)c1C	3.49% (inactive)			
COC(=O)c1ccc(C(=O)OCCCc2nc3ccc(N)cc3[nH]2)cc1	15.8% (inactive)	2.42		
C/C=C(\CS(=O)(=O)c1ccccc1)S(=O)(=O)c1ccccc1		-14.9	5.17 µM (active)	
O=C(NCc1ccccc1)c1ccc(Cl)nc1	3.79% (inactive)	10		
O=C(CCN1CCc2ccccc2C1)Nc1ccc(F)c(F)c1	14.2% (inactive)			
CN1CCc2c(sc(NC(=O)c3ccc(C(=O)c4ccccc4)cc3)c2C(N)=O)C1	-25.9% (inactive)	0.647		
Cc1ccnc(NC(=O)c2ccc(N3C(=O)CCC3=O)cc2)c1		-2.76		inactive
COc1ccc(OC)c(NC2=NC3(CCCC3)N=C(N)N2)c1		-7.97		inactive
COCc1nnc(NS(=O)(=O)c2ccc([N+](=O)[O-])cc2)s1		7.28	25.9 µM (active)	
COc1ccc(NC(=O)C(OC(=O)c2ccc([N+](=O)[O-])o2)c2ccccc2)cc1Cl (centres undefined)	0.0378% (inactive)	0.814		
COc1cc(NC(=O)c2ccccc2NS(=O)(=O)c2ccc(Cl)s2)cc(OC)c1		-19.8	16.4 µM (active)	
COc1cc(C(=O)Oc2ccc(C(=S)N3CCOCC3)cc2)cc(OC)c1OC	-15.9% (inactive)	-0.493		
Cc1ccc(S(=O)(=O)NCc2ccccc2)cc1C(=O)NCc1ccccn1	-18% (inactive)	-8.5		
CC(=O)c1ccc(NC(=O)CCCN2C(=O)C(c3ccccc3)Oc3cccnc32)cc1 (centres undefined)		-3.13		inactive
CNCCCOc1ccc(C)cc1Br		-34.9	20.6 µM (active)	
Cc1nnc2n1CCCCC2	4.69% (inactive)	4.65		
Cc1sc2ncnc(SCC(=O)Nc3ccc(CN4CCCC4)cc3)c2c1C	-3.27% (inactive)	13.1		
Cc1ccc(S(=O)(=O)NCc2ccco2)cc1C		-8.6	10.3 µM (active)	
C=CCC(NCc1ccco1)c1ccc(OC)c(OC)c1 (centres undefined)			23.1 µM (active)	
CCN1C(=O)[C@H]2[C@@H](c3ccc(C)cc3)N3C(=O)N(c4ccc(C(F)(F)F)cc4)C(=O)[C@@]3(CC)[C@H]2C1=O		-7.19		inactive
COc1ccccc1NC(=O)Nc1c(C)nn(C)c1C	4.48% (inactive)	22.1		

Structure (SMILES)	lipid storage change, negative = inhibition	cell number change [%]	Potency	outcome
O=C(Cc1ccccc1)Nc1nnc(-c2cccc([N+](=O)[O-])c2)s1	2.31% (inactive)	-4.06		
CNC(=O)COC(=O)c1c2c(nc3ccccc13)CCC2		-0.369		inactive
COc1ccc2c(c1)C(=O)N(c1ccc(C)cc1)C(=O)C2	-3.58% (inactive)	11.1		
O=C(Nc1cccc2ccccc12)c1onc2c1CCCC2				inactive
COCCN(C(=O)CSc1nc2ccc(C)cc2[nH]1)c1c(N)n(Cc2ccccc2)c(=O)[nH]c1=O	-7.36% (inactive)	-11.3		
Cc1cccn2c(=O)c(/C=C(\C#N)S(=O)(=O)c3ccccc3)c(Oc3ccc(Cl)cc3)nc12	2.66% (inactive)	-10.2		
COCCCNc1nnc(Cc2ccccc2)c2ccccc12	4.29% (inactive)	-6.27		
Cc1ccc(NS(=O)(=O)c2ccc(CCC(=O)NCc3ccccn3)cc2)cc1		-13.1	2.59 µM (active)	
CCOC(=O)c1c(NC(=O)COC(=O)Cn2c(C(F)(F)F)nc3ccccc32)sc(C)c1C	0.975% (inactive)	2.48		
CS(=O)(=O)c1ccc(S(=O)CC(=O)OCc2ccccc2)c([N+](=O)[O-])c1 (centres undefined)		-65.2	29.1 µM (active)	
CC(NC(=O)CN(c1ccc(F)cc1)S(C)(=O)=O)c1ccccc1 (centres undefined)		-10.2	4.11 µM (active)	
Cc1cc(O)ccc1NS(=O)(=O)c1ccc2c3c(cccc13)C(=O)N2		-0.855	0.366 µM (active)	
COc1ccc(OCC(=O)Nc2ccc(S(=O)(=O)N3CCN(C)CC3)cc2)cc1	-10.7% (inactive)	-8.24		
Cc1cc(F)ccc1S(=O)(=O)N1CCCOC1CNC(=O)C(=O)NC1CCCC1 (centres undefined)	-1.42% (inactive)	13.2		
C/C(=N\NC(=O)Cc1cccn1C)c1ccc([N+](=O)[O-])cc1	8.91% (inactive)	2.69		
CN(Cc1c(F)cccc1Cl)C(=O)c1cc2ccccc2o1	4.71% (inactive)			
O=C1CSC(c2ccccc2)N1CC(O)c1ccc([N+](=O)[O-])cc1 (centres undefined)		14		inactive
C=CCSc1nsc(NC(=O)Nc2ccc(F)cc2)n1		-16.2	5.17 µM (active)	
COc1ccc(CCNC(=O)COc2ccc(S(=O)(=O)NC3CCCCC3)cc2Cl)cc1OC		-27.7	8.2 µM (active)	
COc1ccc(-c2cc(CNC(=O)CCl)on2)cc1	3.41% (inactive)	8.76		
CC12CCC(=O)N1C(C(=O)NNC(=O)c1ccc(Cl)cc1)CS2 (centres undefined)	-23.9% (inactive)	25.5		
C=CCNC(=S)N1CCN(CCN=CC2=C(O)CC(c3cccs3)CC2=O)CC1 (centres undefined)	3.99% (inactive)	17.2		
CN(C)S(=O)(=O)N1CCN(c2cc(Cl)ccc2Cl)CC1	16.6% (inactive)	-20.4		
Cc1ccc(CNC(=O)C(N=C2NS(=O)(=O)c3ccccc32)C(C)C)cc1 (centres undefined)	8% (inactive)	10.7		

Structure (SMILES)	lipid storage change, negative = inhibition	cell number change [%]	Potency	outcome
Cc1cc(=O)n2nc(N3CCCC(C(=O)NCc4ccccc4Br)C3)sc2n1 (centres undefined)		-27.4	1.46 µM (active)	
O=S(=O)(NC(=NCc1ccccc1)c1ccccc1)c1ccc(Br)cc1	-17.1% (inactive)	2.37		
CN(C)C(=O)Nc1cnc2ccccc2c1	8.36% (inactive)	12.4		
COc1ccc(C(=O)N2CCc3cc(OC)c(OC)cc3C2)cc1OC	2.92% (inactive)	-23.8		
O=C(O)c1cccc(S(=O)(=O)Nc2ccc3oc(=O)sc3c2)c1	-2.72% (inactive)	4.14		
COC(=O)c1c(NC(=O)CSc2nnc(C)c(=O)[nH]2)sc(C)c1C	-1.42% (inactive)	-15.8		
O=C(CN1CCN(S(=O)(=O)c2ccccc2)CC1)NCCc1ccccc1	0.573% (inactive)	12.2		
O=C(Cn1cnc2c(cnn2-c2ccccc2)c1=O)N1CCOCC1	-9.53% (inactive)			
O=C(COC(=O)/C=C/c1ccccc1)NCc1ccccc1Cl	0.13% (inactive)			
COC(=O)c1cc(-c2ccccc2)c2c(=O)n(C)c(=O)n(C)c2n1	8.5% (inactive)	0.987		
COc1ccc(NS(=O)(=O)c2cc(NC(=O)COc3ccccc3F)ccc2OC)cc1		-1.34	1.64 µM (active)	
O=C(c1ccc(F)cc1)N1CCN(S(=O)(=O)c2ccc(Br)cc2)CC1				inactive
CCCNC(=O)C1CCN(S(=O)(=O)c2ccc3nc4c(c(C(=O)O)c3c2)CCCCC4)CC1	18.1% (inactive)	4.41		
Cc1nn(Cc2ccc(Cl)cc2)c(C)c1NC(=O)CCCn1nc(C)c([N+](=O)[O-])c1C		3.25	2.31 µM (active)	
COCCN1Cc2cccc(C(=O)NC(C)CCc3ccco3)c2C1=O (centres undefined)		4.03		inactive
COc1cc(/C=C2\SC(=S)N(CCC(=O)Nc3ccccc3)C2=O)cc(OC)c1OC	-5.12% [at 9.22 µM] (inactive)	15		
CC(C)Nc1nc(NC(C)C)nc(Nn2cnnc2)n1	-11.9% (inactive)	-7.52		
Cc1ccccc1C(=O)Nc1ccc2nc3n(c(=O)c2c1)CCCC3		22.5		inactive
Cc1cc(-c2nn(C)c(=O)c3ccccc23)ccc1CNC(=O)NC1CCCCC1	11.4% (inactive)	19.3		
COc1ccc2ccccc2c1/C=N/NC(=O)c1ccc([N+](=O)[O-])cc1	-10.6% (inactive)	-15.8		
COc1ccc(N2C(=O)CSC2c2ccccc2)cc1 (centres undefined)		14.6		inactive
